TDP1 cell CPT = DT40-hTDP1 cell growth loss with CPT; chicken DT40 Tdp1-/-;hTDP1 cells + 20 nM CPT, ATP luminescence, 48 h; Potency, µM (series often up to 46.2 µM), for the others: top-dose activity change, negative = growth inhibition, actives largely listed as inhibitors; 12% of 420,000 active; also: potency is read from the fitted curve at half-maximal effect; nearly all actives have a fitted effect of over 55% in size
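Chicken DT40 Tdp1-/- cells complemented with human TDP1, 400 cells/well, exposed to compounds plus 20 nM camptothecin for at least 48 h at 37 C; viability read as ATP content by CellTiter-Glo luminescence.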
DT40 TDP1 no CPT = qHTS for Inhibitors of human tyrosyl-DNA phosphodiesterase 1 (TDP1): qHTS in cells in absence of CPT; DT40 Tdp1-/- hTDP1 cells, no CPT, ATP luminescence, 48 h; Potency, µM (titrated, usually from 46.2 µM), for inactives: at the top dose activity change, negative = growth inhibition, actives largely listed as inhibitors; 15% of 420,000 active; also: potency is read from the fitted curve at half-maximal effect; nearly all actives have a fitted effect of over 55% in size
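Growth kinetics read by CellTiter-Glo luminescence after ≥48 hr at 37 °C. Cells: DT40 Tdp1-/- stably carrying human TDP1, 400 per well, compound exposure in the absence of CPT (DMSO vehicle).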
IL-1B inflam inh = inhibitors of inflammasome signaling (IL-1 beta secretion). THP-1 LPS/ATP IL-1B secretion, AlphaLISA, 16 h; active compounds read low. activity change, % at 57.5 µM. 4.7% of 360,000 active; in the data active = activity change below about -50%; inconclusive = mostly about -30% to -49%
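Secreted IL-1B measured by AlphaLISA bead assay after 16 h compound exposure of THP-1 cells; compounds (final up to 57.5 uM) added 1 h before LPS (250 ng/mL) and ATP (1.25 mM) stimulation; lower signal means less secretion.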
ELG1 repair inh = blocks ELG1-dependent DNA repair in HEK293T cells; HEK293T ELG1-luciferase reporter, luminescence, 16 h; DNA damage induced by 5-fluorouridine; Potency, µM (titrated, usually from 46.1 µM), without a hit: top-dose activity change, negative = inhibition, usual class: inhibitors; 2.3% of 330,000 active; also: potency is read from the fitted curve at half-maximal effect; nearly all actives have a fitted effect of over 55% in size
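Quantitative HTS, concentration-response format. 2,000 cells/well co-treated with 5-fluorouridine and compound, 16 hr in 5% CO2 at 37 °C; ONE-Glo luminescence read after 30 min.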
HT1080 IDH1KD tx = toxicity to HT-1080 IDH1 knockdown cells (counter line) | 2% of 360,000 active | HT-1080 IDH1 knockdown viability, ATP luminescence, 48 h | Potency, µM (series often up to 46.1 µM), for the others: at the top dose activity, negative = toxicity, most hits filed as cytotoxic;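 also: potency is read from the fitted curve at half-maximal effect; 0% = DMSO wells and -100% = cell-free medium wells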
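After a 2 h attachment period, IDH1KD HT-1080 cells took pin-transferred compound for 48 h at 37 °C; ATP-based luminescence after 10 min room-temperature reagent incubation reported viability.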
HT1080-NT tox = kills 2HG-producing HT-1080-NT fibrosarcoma cells; Potency, µM (highest dose often 46.1 µM), for the others: at the highest dose activity, negative = less viability, hits mostly cytotoxic; HT-1080-NT fibrosarcoma viability, CellTiter-Glo ATP luminescence, 48 h; 1.6% of 360,000 active;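 also: NT is the 2HG producing partner of a matched IDH1 knockdown line; potency is read from the fitted curve at half-maximal effect; 0% = DMSO-treated cells and -100% = media-only wells without cells; nearly all actives have a fitted effect of over 55% in size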
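Viability of the 2HG-overproducing fibrosarcoma line after 48 hours of compound exposure at 37 degrees C was determined by luminescence with CellTiter-Glo, and concentration-effect curves were then fitted and categorized.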
An asterisk follows results filed as active; ? = inconclusive; nt = not tested or not shown; [ ] = remark or other dose. In the library only some 19% were active in any assay of this set; here they are far more common. Unless noted, calls follow the shape of the dose curve; as a rule, active = well fitted curve in the direction sought with a large enough effect; inconclusive = small, poorly fitted or top-dose-only effect, or another doubt; inactive = no such curve, though single readings can be large; an effect the other way counts as inactive or inconclusive. Unless noted, % is scaled to controls: 0 for no effect and ±100 for the full control effect.

SMILES	TDP1 cell CPT	DT40 TDP1 no CPT	IL-1B inflam inh	ELG1 repair inh	HT1080 IDH1KD tx	HT1080-NT tox
O=C(Cn1c(=O)c2cccn2c2ccc(F)cc21)NCc1cccc(Cl)c1	-27%	?	nt	nt	nt	nt
COc1cccc(-c2nn(-c3ccc(C)cc3)cc2C(=O)N2CCc3cc(OC)c(OC)cc3C2)c1	18µM*	?	-6	?	21µM*	?
C=C1C2CC[C@@]3(C)C(c4ccoc4)OC(=O)C[C@@]13OC1CC(OC(C)=O)C(C)(C)C(CC(=O)OC)[C@@]12C (some centres undefined)	13µM*	12µM*	nt	nt	nt	nt
COc1ccc([C@H]2CC(=O)C=C(c3cc4ccccc4c4ccccc34)C2)cc1	?	?	21	-3%	-21%	-9%
COc1cc(CN2CCCCCC2)cc(OC)c1OC	12%	9%	11	-5%	?	28%
CN1CCN(CC(=O)Nc2nc(-c3c[nH]c4ccccc34)cs2)CC1	-15%	?	-68*	?	21µM*	?
CCC(C(=O)OCC(=O)c1ccc2c(c1)NC(=O)CO2)c1ccccc1 (centres undefined)	-18%	21µM*	-18	-2%	-22%	-21%
O=C(Nc1nnc(S(=O)(=O)N2CCCCC2)s1)c1cccc(Br)c1	23µM*	15µM*	7	-1%	1%	-4%
CCOC(=O)Cn1nnnc1CN(Cc1cccs1)Cc1cc2cc(C)cc(C)c2[nH]c1=O	21µM*	15µM*	53	?	-4%	10%
N=C1C(c2ccccc2)=C(O)CN1c1cccc(S(=O)(=O)NCc2ccco2)c1	-1%	-1%	7	?	0%	0%
COc1ccc(N=Nc2cc(OC)c(N)cc2OC)cc1	-1%	?	-25	nt	-8%	-1%
CCCn1c2ccccc2c2cnn(CC(=O)NCc3cc(OC)ccc3OC)c(=O)c21	18µM*	?	nt	nt	nt	nt
CCOC(=O)C1(Cc2ccccc2)CCCN(Cc2cccc(C(C)=O)c2)C1 (centres undefined)	?	16µM*	15	?	7%	0%
O=C(COC(=O)c1cc([N+](=O)[O-])ccc1NCCO)Nc1cccnc1Cl	-22%	?	10	-27%	-5%	-1%
CCSc1ccc(/C(N)=N/OC(=O)c2cccs2)cn1	?	7%	0	?	10%	3%
CN(Cc1nc(-c2ccc(Cl)cc2)no1)C(=O)c1ccc2c(c1)OCO2	-18%	-22%	-12	-12%	1%	0%
NNC(=O)COc1cccc(Oc2ccccc2)c1	?	18µM*	-3	-2%	-7%	-4%
COCCNc1nc(-c2ccc(N(C)C)cc2)nc2ccccc12	?	21µM*	nt	nt	nt	nt
COc1ccc(-c2c(-c3ccc(C#N)cc3)oc(=O)c3cc(OC)c(OC)cc23)cc1	?	16µM*	-8	-29%	14%	-6%
COc1c(Br)cc(Br)cc1/C=N/NC(=O)c1ccncc1	?	?	75	-8%	1%	1%
Cc1cnc(C(=O)N2CCN(S(=O)(=O)c3cc(C(F)(F)F)cc(C(F)(F)F)c3)CC2)cn1	-25%	?	11	nt	0%	-5%

Screening results: PubChem, National Center for Advancing Translational Sciences (NCATS)
